Assay results from PMC7862700, “An all-to-all approach to the identification of sequence-specific readers for epigenetic DNA modifications on cytosine”.

How the values were obtained:
Assay in all cases: DAPPL (digital affinity profiling via proximity ligation, sequencing); 10 mM Tris-HCl pH 7.5, 50 mM NaCl, 1 mM DTT, 4% glycerol, room temperature, 30 min; GST-TFs on glutathione beads, 16-mer random dsDNA library, 0.1% formaldehyde crosslink after washing; high values mean tight binding
Settings in all cases: protein: recombinant; tags: N-terminal GST; dsDNA, one strand shown
FLI1 = target: T1, FLI1 (Homo sapiens, UniProt Q01543 1-452)
T1 sequence: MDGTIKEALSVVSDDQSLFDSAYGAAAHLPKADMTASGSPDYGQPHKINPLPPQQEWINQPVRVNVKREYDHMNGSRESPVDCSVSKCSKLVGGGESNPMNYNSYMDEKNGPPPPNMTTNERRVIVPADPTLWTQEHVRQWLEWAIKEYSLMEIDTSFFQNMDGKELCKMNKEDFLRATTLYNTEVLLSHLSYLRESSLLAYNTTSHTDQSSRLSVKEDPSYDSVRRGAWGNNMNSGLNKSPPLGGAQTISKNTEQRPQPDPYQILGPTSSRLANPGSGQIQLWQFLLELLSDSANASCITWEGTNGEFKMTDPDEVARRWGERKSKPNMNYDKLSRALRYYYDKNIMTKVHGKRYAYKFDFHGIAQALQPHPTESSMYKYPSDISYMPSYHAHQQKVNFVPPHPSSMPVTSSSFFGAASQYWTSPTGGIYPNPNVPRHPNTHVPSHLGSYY
How it was run: (§1)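 Pools were built from human transcription factors expressed in yeast as GST fusions, captured on glutathione beads and DNA-barcoded, along with a tag-only sample. Incubation with 200 nmole of a 16-mer random double-stranded DNA library lasted 30 min at room temperature in Tris/NaCl/DTT/glycerol buffer, and was followed by washing, 0.1% formaldehyde crosslinking, proximity ligation, PCR amplification and Illumina NextSeq500 sequencing. Binding signal is the quotient of each hexamer's read frequency for a factor and its frequency for the tag-only sample.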

GABPA = target: T2, GABPA (Homo sapiens, UniProt Q06546 1-454)
T2 sequence: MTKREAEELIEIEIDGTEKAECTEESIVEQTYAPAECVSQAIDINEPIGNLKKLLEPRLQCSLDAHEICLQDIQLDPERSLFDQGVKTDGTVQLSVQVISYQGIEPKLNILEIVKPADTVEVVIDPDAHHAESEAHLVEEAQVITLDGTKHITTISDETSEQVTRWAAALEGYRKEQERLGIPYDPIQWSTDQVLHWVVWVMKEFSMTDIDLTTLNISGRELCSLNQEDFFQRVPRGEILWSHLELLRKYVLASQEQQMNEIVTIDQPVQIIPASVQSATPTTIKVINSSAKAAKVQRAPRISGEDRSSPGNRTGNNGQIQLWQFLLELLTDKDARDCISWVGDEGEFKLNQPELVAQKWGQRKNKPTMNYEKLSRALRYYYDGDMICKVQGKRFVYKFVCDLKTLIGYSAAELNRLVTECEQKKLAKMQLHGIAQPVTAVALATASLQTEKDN
How it was run: as §1

ERG = target: T3, ERG (Homo sapiens, UniProt P11308 1-479)
T3 sequence: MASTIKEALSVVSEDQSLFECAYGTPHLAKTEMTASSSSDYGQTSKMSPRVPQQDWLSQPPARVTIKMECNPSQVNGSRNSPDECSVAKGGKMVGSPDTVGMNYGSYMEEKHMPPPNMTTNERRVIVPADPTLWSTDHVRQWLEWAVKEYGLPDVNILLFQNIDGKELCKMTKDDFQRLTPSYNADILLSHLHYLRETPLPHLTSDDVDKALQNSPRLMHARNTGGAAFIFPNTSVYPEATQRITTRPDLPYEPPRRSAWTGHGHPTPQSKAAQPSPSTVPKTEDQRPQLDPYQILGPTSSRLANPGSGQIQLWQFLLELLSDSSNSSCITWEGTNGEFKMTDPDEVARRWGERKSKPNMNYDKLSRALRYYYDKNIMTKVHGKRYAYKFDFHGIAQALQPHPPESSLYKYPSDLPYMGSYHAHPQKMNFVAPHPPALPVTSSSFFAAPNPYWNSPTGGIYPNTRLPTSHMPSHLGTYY
How it was run: as §1

SPIB = SPIB (Homo sapiens, UniProt Q01892 1-262)
Sequence of SPIB (Q01892 whole entry): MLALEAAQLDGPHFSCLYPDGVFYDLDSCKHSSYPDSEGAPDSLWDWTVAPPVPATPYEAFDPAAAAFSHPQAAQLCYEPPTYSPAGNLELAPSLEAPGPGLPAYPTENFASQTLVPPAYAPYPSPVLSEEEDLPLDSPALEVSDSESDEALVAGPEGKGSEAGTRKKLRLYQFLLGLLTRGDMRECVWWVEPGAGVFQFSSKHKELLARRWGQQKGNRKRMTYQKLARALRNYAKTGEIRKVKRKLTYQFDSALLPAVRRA
How it was run: as §1

FEV = target: T4, FEV (Homo sapiens, UniProt Q99581 1-238)
T4 sequence: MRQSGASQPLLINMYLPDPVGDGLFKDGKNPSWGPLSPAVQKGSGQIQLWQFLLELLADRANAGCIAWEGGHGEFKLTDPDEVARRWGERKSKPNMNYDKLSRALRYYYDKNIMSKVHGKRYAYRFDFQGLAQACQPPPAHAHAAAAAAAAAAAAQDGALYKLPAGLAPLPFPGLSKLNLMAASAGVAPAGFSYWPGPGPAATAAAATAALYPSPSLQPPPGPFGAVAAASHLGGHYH
How it was run: as §1

ETV5 = ETV5 (Homo sapiens, UniProt P41161 1-510)
Sequence of ETV5 (P41161 whole entry): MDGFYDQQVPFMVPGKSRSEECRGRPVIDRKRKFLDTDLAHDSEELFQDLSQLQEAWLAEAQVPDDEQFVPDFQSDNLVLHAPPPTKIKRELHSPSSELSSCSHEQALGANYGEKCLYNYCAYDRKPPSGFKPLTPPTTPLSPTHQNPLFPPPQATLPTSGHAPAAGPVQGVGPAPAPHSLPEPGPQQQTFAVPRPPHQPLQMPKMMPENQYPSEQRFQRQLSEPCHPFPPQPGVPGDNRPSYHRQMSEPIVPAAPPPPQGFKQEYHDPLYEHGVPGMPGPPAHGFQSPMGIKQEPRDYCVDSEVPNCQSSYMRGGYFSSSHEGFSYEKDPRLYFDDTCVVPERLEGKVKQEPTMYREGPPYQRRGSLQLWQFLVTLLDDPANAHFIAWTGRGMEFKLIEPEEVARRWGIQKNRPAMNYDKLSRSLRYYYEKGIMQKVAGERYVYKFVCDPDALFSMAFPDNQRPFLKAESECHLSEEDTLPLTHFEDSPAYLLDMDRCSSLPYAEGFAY
How it was run: as §1

ELF4 = ELF4 (Homo sapiens, UniProt Q99607 1-663)
Sequence of ELF4 (Q99607 whole entry): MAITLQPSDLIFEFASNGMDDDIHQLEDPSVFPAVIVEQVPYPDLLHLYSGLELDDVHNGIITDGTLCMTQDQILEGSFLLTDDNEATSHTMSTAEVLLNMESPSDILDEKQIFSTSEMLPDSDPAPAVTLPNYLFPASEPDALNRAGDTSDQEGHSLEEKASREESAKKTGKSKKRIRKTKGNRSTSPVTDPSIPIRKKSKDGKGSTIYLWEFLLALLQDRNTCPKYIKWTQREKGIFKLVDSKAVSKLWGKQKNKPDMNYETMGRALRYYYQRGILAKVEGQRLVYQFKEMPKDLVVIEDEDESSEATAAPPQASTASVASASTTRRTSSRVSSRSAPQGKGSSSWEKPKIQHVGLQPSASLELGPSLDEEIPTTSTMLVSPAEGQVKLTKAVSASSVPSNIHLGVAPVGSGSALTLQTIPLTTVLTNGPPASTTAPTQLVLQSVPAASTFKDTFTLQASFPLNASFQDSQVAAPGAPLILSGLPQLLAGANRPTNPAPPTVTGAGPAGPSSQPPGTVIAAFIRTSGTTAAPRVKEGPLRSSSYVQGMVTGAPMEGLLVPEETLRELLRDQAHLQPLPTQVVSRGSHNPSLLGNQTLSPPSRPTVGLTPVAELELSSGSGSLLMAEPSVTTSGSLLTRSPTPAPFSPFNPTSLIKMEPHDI
How it was run: as §1

ETV2 = target: T5, ETV2 (Homo sapiens, UniProt O00321 1-342)
T5 sequence: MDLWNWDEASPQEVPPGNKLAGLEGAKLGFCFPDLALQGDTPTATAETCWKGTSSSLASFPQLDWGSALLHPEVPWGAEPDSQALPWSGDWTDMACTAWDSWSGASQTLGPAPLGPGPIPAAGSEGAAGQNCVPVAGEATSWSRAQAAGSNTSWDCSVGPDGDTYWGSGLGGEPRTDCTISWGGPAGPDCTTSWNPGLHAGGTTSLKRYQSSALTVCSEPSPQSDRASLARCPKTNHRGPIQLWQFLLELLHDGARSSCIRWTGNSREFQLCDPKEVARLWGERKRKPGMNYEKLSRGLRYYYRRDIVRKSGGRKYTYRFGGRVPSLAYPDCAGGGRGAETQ
How it was run: as §1

ETV3 = target: T6, ETV3 (Homo sapiens, UniProt P41162-2 1-143)
T6 sequence: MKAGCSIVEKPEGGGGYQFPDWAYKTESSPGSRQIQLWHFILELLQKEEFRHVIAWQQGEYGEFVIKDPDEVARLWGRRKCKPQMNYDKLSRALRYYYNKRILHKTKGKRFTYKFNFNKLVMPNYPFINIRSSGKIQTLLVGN
How it was run: as §1

ELF1 = ELF1 (Homo sapiens, UniProt P32519 1-619)
Sequence of ELF1 (P32519 whole entry): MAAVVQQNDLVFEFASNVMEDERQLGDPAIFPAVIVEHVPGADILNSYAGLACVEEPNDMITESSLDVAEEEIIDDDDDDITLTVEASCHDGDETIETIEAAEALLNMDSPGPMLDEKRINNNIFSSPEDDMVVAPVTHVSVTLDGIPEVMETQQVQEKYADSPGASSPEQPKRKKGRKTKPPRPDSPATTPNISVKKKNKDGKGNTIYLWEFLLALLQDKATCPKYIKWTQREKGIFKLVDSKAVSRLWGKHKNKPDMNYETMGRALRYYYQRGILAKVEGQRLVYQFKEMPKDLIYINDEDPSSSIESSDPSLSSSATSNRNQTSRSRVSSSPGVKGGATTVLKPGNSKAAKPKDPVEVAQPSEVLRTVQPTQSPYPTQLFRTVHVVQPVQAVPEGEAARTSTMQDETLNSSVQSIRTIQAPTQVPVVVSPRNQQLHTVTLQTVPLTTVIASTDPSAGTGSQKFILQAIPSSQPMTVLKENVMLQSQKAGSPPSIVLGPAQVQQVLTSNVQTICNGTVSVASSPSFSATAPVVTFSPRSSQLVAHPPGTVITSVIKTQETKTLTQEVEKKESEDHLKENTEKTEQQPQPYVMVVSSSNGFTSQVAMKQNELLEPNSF
How it was run: as §1

SPI1 = SPI1 (Homo sapiens, UniProt P17947 1-270)
How it was run: as §1

ELF3 = target: T7, ELF3 (Homo sapiens, UniProt P78545 1-371)
T7 sequence: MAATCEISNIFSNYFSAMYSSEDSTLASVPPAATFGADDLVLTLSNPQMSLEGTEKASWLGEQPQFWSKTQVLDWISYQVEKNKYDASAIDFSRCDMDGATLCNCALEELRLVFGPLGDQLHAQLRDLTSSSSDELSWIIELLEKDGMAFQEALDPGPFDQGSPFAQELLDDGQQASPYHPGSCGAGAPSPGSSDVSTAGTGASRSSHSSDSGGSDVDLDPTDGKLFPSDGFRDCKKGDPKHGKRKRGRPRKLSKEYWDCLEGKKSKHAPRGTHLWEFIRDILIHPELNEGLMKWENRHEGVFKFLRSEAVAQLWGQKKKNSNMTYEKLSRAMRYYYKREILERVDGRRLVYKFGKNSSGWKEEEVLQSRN
How it was run: as §1

ETV1 = ETV1 (Homo sapiens, UniProt P50549 1-477)
Sequence of ETV1 (P50549 whole entry): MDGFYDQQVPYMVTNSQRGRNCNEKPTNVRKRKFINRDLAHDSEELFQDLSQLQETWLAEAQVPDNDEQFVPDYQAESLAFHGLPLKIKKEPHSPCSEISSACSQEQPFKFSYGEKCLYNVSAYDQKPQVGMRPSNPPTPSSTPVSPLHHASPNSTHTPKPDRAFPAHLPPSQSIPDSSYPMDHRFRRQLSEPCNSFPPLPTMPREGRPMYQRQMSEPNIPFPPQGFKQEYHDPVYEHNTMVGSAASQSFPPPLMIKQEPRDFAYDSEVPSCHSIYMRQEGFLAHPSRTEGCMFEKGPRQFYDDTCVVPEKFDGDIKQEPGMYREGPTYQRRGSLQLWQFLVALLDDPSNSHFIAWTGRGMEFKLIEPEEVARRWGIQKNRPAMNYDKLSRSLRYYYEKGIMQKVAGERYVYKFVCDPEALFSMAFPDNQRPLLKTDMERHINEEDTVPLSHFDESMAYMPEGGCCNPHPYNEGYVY
How it was run: as §1

ETS2 = target: T8, ETS2 (Homo sapiens, UniProt P15036 1-469)
T8 sequence: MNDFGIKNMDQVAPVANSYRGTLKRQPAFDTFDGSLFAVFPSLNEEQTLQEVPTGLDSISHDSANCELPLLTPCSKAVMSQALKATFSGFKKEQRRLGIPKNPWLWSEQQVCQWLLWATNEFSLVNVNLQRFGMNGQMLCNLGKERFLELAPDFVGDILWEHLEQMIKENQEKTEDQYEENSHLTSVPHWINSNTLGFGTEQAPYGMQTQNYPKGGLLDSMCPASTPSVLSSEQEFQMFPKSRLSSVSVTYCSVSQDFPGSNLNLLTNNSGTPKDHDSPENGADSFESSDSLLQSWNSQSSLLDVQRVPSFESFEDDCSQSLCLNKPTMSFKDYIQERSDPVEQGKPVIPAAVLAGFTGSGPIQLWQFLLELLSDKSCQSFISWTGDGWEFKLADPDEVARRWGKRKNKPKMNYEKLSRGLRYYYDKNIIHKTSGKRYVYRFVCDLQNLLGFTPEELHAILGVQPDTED
How it was run: as §1

Sequence	binding signal (FLI1)	binding signal (GABPA)	binding signal (ERG)	binding signal (SPIB)	binding signal (FEV)	binding signal (ETV5)	binding signal (ELF4)	binding signal (ETV2)	binding signal (ETV3)	binding signal (ELF1)	binding signal (SPI1)	binding signal (ELF3)	binding signal (ETV1)	binding signal (ETS2)
AGCTGT	1.04 fold enrichment (6-mer frequency, TF over GST control)	1.05 fold enrichment (6-mer frequency, TF over GST control)	1.01 fold enrichment (6-mer frequency, TF over GST control)	1.06 fold enrichment (6-mer frequency, TF over GST control)	1.04 fold enrichment (6-mer frequency, TF over GST control)	1.02 fold enrichment (6-mer frequency, TF over GST control)	1.02 fold enrichment (6-mer frequency, TF over GST control)	1.07 fold enrichment (6-mer frequency, TF over GST control)	1.07 fold enrichment (6-mer frequency, TF over GST control)	–	–	–	–	–
GGCCCC	1.02 fold enrichment (6-mer frequency, TF over GST control)	1.03 fold enrichment (6-mer frequency, TF over GST control)	1.04 fold enrichment (6-mer frequency, TF over GST control)	–	1.06 fold enrichment (6-mer frequency, TF over GST control)	1.02 fold enrichment (6-mer frequency, TF over GST control)	1 fold enrichment (6-mer frequency, TF over GST control)	1.13 fold enrichment (6-mer frequency, TF over GST control)	1.05 fold enrichment (6-mer frequency, TF over GST control)	1.02 fold enrichment (6-mer frequency, TF over GST control)	1.03 fold enrichment (6-mer frequency, TF over GST control)	1.02 fold enrichment (6-mer frequency, TF over GST control)	1.03 fold enrichment (6-mer frequency, TF over GST control)	1.03 fold enrichment (6-mer frequency, TF over GST control)
